For 6 molecules, growth results are on record in PubChem BioAssay (NCI).

Test systems include NCI-H23 lung; NCI-H226 lung; NCI-H322M lung; HOP-62 NSCLC; NCI-H460 lung; HOP-92 NSCLC; NCI-H522 lung; A549/ATCC NSCLC; 786-0 renal; COLO 205 colon; DU-145 prostate; K-562 leukemia; MALME-3M melanoma; MDA-MB-231 breast; SF-268 CNS; SF-295 CNS; SF-539 CNS; UACC-257 melanoma; M14 melanoma; RXF 393 renal.
Common to all, as to test: NCI-60 one-dose screen, 48 h (100 = growth as untreated, 0 = no growth, -100 = all killed)
Conditions in all cases: 10 µM

The panel holds about 83,000 compounds, 20% with a hit somewhere; the sample as a whole holds those more often.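 Cell lines were cultured in 96-well plates, exposed to a single compound concentration, and assessed for percent growth 48 hours later.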 Unmarked numbers belong to inactive results. Calls of active or inactive are those of the source. Rule for the calls: active = growth percent below 10; inactive = the rest.

In the case of `CC(=O)Nc1ccc(-c2cn(-c3cccc(C(=O)Nc4cc(CN5CCOCC5)cc(C(F)(F)F)c4)c3)nn2)cn1`, the growth was -92.6% (active) in the test with NCI-H23 lung; -74% (active) with NCI-H226 lung; -94.3% (active) in the test on NCI-H322M lung; -64.1% (active) with HOP-62 NSCLC; -65.3% (active) in the test on NCI-H460 lung; -77.5% (active) with HOP-92 NSCLC. In addition, the growth with NCI-H522 lung was -53.2% (active); in the test with A549/ATCC NSCLC it was -74.7% (active); in the test on 786-0 renal, -86% (active); with COLO 205 colon it was -91.5% (active); in the test with DU-145 prostate it was -40% (active); in the test with K-562 leukemia, 0.612% (active). The growth in the test on MALME-3M melanoma was -97.1% (active); with MDA-MB-231 breast, -95.7% (active); in the test with SF-268 CNS, -27.5% (active); in the test with SF-295 CNS it was -88.6% (active); with SF-539 CNS, -100% (active); in the test on UACC-257 melanoma it was -81.5% (active). For the same molecule, the growth in the test with M14 melanoma is -90.3% (active).
For the molecule `O=C1Nc2ccc(Cl)cc2/C1=C/c1ccc(OCc2ccc(Br)cc2F)cc1`, the growth in the test on NCI-H23 lung is 7.12% (active); with NCI-H226 lung, 6.85% (active); with NCI-H322M lung, 48.2%; with HOP-62 NSCLC, 5.12% (active); with NCI-H460 lung it was 7.07% (active); with HOP-92 NSCLC it was 10.9%. The growth was 23.3% in the test with NCI-H522 lung; 34.1% in the test with A549/ATCC NSCLC; 2.33% (active) in the test with 786-0 renal; 51.6% in the test on COLO 205 colon; 41.1% in the test on DU-145 prostate; 40.7% in the test with K-562 leukemia. Moreover, the growth is 19.2% in the test on MALME-3M melanoma; 1.46% (active) in the test on RXF 393 renal; 20.3% with SF-268 CNS; 22% in the test with SF-295 CNS; 33.3% with SF-539 CNS; 65.2% with UACC-257 melanoma. Besides, the growth in the test with M14 melanoma is 46.8%.
`CC(C)Sc1nc(NC2CC2)c(C#N)c(-c2ccccc2)n1`: the growth was 75.5% in the test on NCI-H23 lung; 22.4% with NCI-H226 lung; 77.4% in the test with NCI-H322M lung; 33.9% in the test on HOP-62 NSCLC; 75.1% with NCI-H460 lung; 58.4% with HOP-92 NSCLC. For the same molecule, the growth with NCI-H522 lung was 60.9%; in the test on A549/ATCC NSCLC, 48.6%; in the test on 786-0 renal, 28.5%; in the test on COLO 205 colon, 90.5%; in the test with DU-145 prostate, 86.2%; in the test with K-562 leukemia it was 90%. Further, the growth with MALME-3M melanoma was 104%; with MDA-MB-231 breast, 58.9%; with SF-268 CNS it was 61%; in the test on SF-295 CNS it was 54.9%; in the test with SF-539 CNS it was 42%; with UACC-257 melanoma it was 103%. Moreover, the growth with M14 melanoma is 117%.
Regarding `Cc1cccc2cc(-c3cc(-c4ccccc4)nc(=O)[nH]3)c(Cl)nc12`, the growth in the test with NCI-H23 lung was 88.7%; with NCI-H226 lung it was 75.7%; in the test with NCI-H322M lung, 89.9%; in the test with HOP-62 NSCLC it was 109%; in the test with NCI-H460 lung, 80.7%; with HOP-92 NSCLC it was 77.1%. Besides, the growth is 87.7% in the test on NCI-H522 lung; 96.4% in the test with A549/ATCC NSCLC; 91.6% in the test on 786-0 renal; 119% in the test on COLO 205 colon; 91.7% with DU-145 prostate; 44.3% in the test on K-562 leukemia. For the same molecule, the growth in the test on MALME-3M melanoma is 96.6%; with RXF 393 renal, 88.3%; in the test on SF-268 CNS, 96.3%; with SF-295 CNS, 76%; with SF-539 CNS, 78.1%; in the test with UACC-257 melanoma it was 99.7%. The growth in the test with M14 melanoma is 98.6%.
With `Cc1cc(C)nc(NS(=O)(=O)c2ccc(N/C(N)=N/c3nccc(-c4cccs4)n3)cc2)n1`, the growth with NCI-H23 lung was 90%; with NCI-H226 lung, 77.8%; in the test with NCI-H322M lung it was 95.6%; in the test with HOP-62 NSCLC, 83%; in the test with NCI-H460 lung, 99.2%; in the test on HOP-92 NSCLC, 107%. Besides, the growth in the test on NCI-H522 lung is 90.5%; in the test on A549/ATCC NSCLC, 99.7%; with 786-0 renal it was 111%; with COLO 205 colon, 105%; in the test with DU-145 prostate, 109%; in the test on K-562 leukemia, 89.3%. Also, the growth was 94.2% in the test on MALME-3M melanoma; 87% in the test with MDA-MB-231 breast; 99.4% in the test with SF-268 CNS; 92.6% in the test with SF-295 CNS; 80.4% in the test with SF-539 CNS; 111% in the test with UACC-257 melanoma. Also, the growth with M14 melanoma was 106%.
Regarding `O=C1Nc2ccc(Cl)cc2/C1=C/c1cccc(OCc2ccccc2)c1`, the growth is 31% in the test with NCI-H23 lung; 17.2% in the test with NCI-H226 lung; 44.6% in the test with NCI-H322M lung; 32.9% in the test on HOP-62 NSCLC; 13.5% with NCI-H460 lung; 16.5% in the test on HOP-92 NSCLC. Besides, the growth was 35.9% in the test on NCI-H522 lung; 43.2% in the test with A549/ATCC NSCLC; 40.5% in the test on 786-0 renal; 45.8% with COLO 205 colon; 45.3% in the test on DU-145 prostate; 10.3% in the test with K-562 leukemia. Also, the growth in the test with MALME-3M melanoma was 45.8%; in the test with RXF 393 renal, -0.942% (active); with SF-268 CNS, 28.5%; in the test with SF-295 CNS, 31.7%; with SF-539 CNS, 35.3%; in the test on UACC-257 melanoma, 45.8%. The growth with M14 melanoma was 27%.
